Screening data as filed in PubChem BioAssay.
HSV augment = increases HSV replication in cells. HSV replication augmentation in cells, fold increase. maximum fold increase. 220,000 compounds, 0.005% hits; in the data active = maximum fold increase above about 1.5; inconclusive = no clear call, values can overlap the other calls; tested in PC3 cells
ROMK mod = human ROMK K+ channel modulation, primary screen; 130,000 compounds, 2% hits; B-score at 10 µM; AID 1918; P48048; Tet-inducible ROMK, thallium flux fluorescence; actives lie on both sides;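 active = signal ratio slope over the read window, or its plate-corrected B-score, at least 3 SD from the plate mean, either direction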;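 also: B-score of the F/F0 ratio slope over 7 to 12 s after thallium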
Target sequence (P48048 whole entry, looked up): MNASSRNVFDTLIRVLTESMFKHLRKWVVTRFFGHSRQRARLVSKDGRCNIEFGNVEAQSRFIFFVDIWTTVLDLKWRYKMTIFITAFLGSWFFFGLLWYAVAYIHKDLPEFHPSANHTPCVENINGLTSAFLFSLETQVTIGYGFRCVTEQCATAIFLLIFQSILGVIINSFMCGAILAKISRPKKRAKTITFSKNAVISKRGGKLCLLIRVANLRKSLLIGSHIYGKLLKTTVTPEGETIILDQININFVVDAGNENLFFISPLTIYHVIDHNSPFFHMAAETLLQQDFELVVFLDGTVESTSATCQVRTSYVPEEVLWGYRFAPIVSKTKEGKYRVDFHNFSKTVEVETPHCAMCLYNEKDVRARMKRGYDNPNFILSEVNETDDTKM
Arbovirus anti = blocks arbovirus infection; inhibition, % at 10 µM; 200,000 compounds, 0.37% hits; arbovirus infection cell-based antiviral screen; in the data active = inhibition above about 30%
Efa HMGR inh = E. faecalis class II HMG-CoA reductase inhibition | inhibition, % at 10 µM | AID 1066 | 190,000 compounds, 0.41% hits | purified E. faecalis HMGR, NADPH absorbance 340 nm kinetic;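 active = inhibition above a set limit, the median over all tested compounds plus 3 SD, cut at about 9.5% in these data; inconclusive = no clear call, values can overlap the other calls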;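 also: enzyme runs in reverse so mevalonate oxidation gives rising NADPH absorbance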
Calpain2 inh = blocks pig calpain II enzyme activity; purified calpain II, fluorogenic peptide substrate, 30 min; inhibition, % at 16 µM; 220,000 compounds, 0.37% hits; AID 1236;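 active = inhibition above about 50%, limit read from the data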
ROMK hit retest = retested hit modulating human ROMK potassium channel; shares compounds with ROMK mod; ROMK thallium flux, fluorescence ratio; stronger effect = lower value; normalized thallium flux (F/F0 slope) at 10 µM; 3,000 compounds, 54% hits;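 active = Flux at 10 µM at least 3 SD below or above vehicle control mean in one or both replicates; inconclusive = no clear call, values can overlap the other calls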
Numbers stand for hits; – = inactive; ? = inconclusive; · = not tested or not shown. A selection: hits, their analogues and other compounds. The true share with any hit is near 2.1%.

SMILES | HSV augment | ROMK mod | Arbovirus anti | Efa HMGR inh | Calpain2 inh | ROMK hit retest
Cc1ccc(Sc2cnn(-c3ccccc3)c(=O)c2Cl)cc1 | – | – | – | – | – | ·
CC(C)(C)c1ccc(N2C(=N)SCC2=O)cc1 | – | -9.3 | · | · | – | 0.041
COc1ccc(C2=NOC(COc3ccc4c(C)cc(=O)oc4c3)C2)c(OC)c1 (configuration not stated) | – | · | · | · | – | ·
Cn1c(=O)n(C)c2cc(NS(=O)(=O)c3ccc4c(c3)CCCC4)ccc21 | – | -2 | – | – | – | ?
CC1CCc2cc(F)ccc2N1C(=O)CCl (configuration not stated) | – | -4.3 | – | – | – | 0.048
COc1cccc(C(=O)N(C)c2nnc(-c3ccncc3)s2)c1 | · | · | – | – | – | –
COc1ccc(Cl)cc1NC(=O)CN1CCC(n2nnc3cc(C)ccc32)CC1 | – | – | – | – | – | ·
CC(=O)NC(C)c1nc2ccccc2n1CC(=O)NC(C)CCc1ccccc1 (configuration not stated) | – | – | – | – | – | ·
CC1=CC(C)(C)N=C(Nc2nc(C)c3cc(C)cc(C)c3n2)N1 | – | -3.94 | – | – | – | 0.0489
O=C(O)c1cccc(N/N=C/C2=C(Cl)c3cc(Cl)ccc3SC2)c1 | – | 0.76 | 46 | – | 58 | –
CCC(c1nnnn1C(C)(C)CC)N(CCCN1CCOCC1)Cc1cc2cccc(C)c2[nH]c1=O (configuration not stated) | – | – | – | – | – | ·
COC(=O)C1=C(N)OC2=C(C(=O)CC(C)(C)C2)C1c1cccnc1 (configuration not stated) | – | 3.97 | – | – | – | –
O=C(NC(=S)NCCc1ccccn1)c1ccco1 | – | – | – | – | – | ·
COc1cc(C)nc(NC(=O)COc2ccc(Cl)cc2C)n1 | – | · | – | – | – | ?
O=C(c1cc(-c2cccnc2)nc2ccc(Br)cc12)N1CCN(c2ncccn2)CC1 | – | · | – | – | – | ·
NC(N)=N/N=C/c1ccc2cccc(OCc3ccccc3)c2n1 | – | -3.7 | · | · | – | 0.049
O=C(Nc1nccs1)c1cc(Cl)nc2ccccc12 | – | · | · | · | – | –
CCOC(=O)c1ccc(N2C(=O)c3n[nH]c(C)c3C2c2ccc(OC)cc2)cc1 (configuration not stated) | – | · | – | – | – | ·
COc1ccccc1OCC(=O)NNc1c2ccccc2nc2ccccc12 | – | · | · | · | – | ·
O=C(Nc1ccc(S(=O)(=O)Nc2ccc(F)cc2)cc1)c1ccc(CN2CCOCC2)cc1 | – | -3.38 | – | – | – | ?
COc1ccc(-c2csc(C)n2)cc1OC | – | – | – | – | – | ·
CCN(c1ccccc1)S(=O)(=O)c1ccc(F)cc1 | – | · | – | – | – | ·
COc1ccc(-c2c(C)oc3ccc(C)cc23)cc1 | – | – | – | – | – | ·
CCOC(=O)c1c(C)oc2c1c(C=NCc1ccccn1)c(O)c1ccccc12 | · | · | – | – | – | 0.0638
Cn1cnnc1SCC(=O)Nc1ccc(OC(F)F)cc1 | – | – | – | – | – | ·
SMILES | HSV augment | ROMK mod | Arbovirus anti | Efa HMGR inh | Calpain2 inh | ROMK hit retest
CCn1c(O)c(N=NC(=O)c2ccc(CSc3nncn3C)cc2)c2ccccc21 | – | -3.4 | – | – | – | –
COc1ccc(Cn2nnnc2C(c2ccc(C)cc2)N2CCN(C3CCCC3)CC2)cc1 (configuration not stated) | – | · | – | – | – | 0.053
CCCOc1ccc(/C=N\NC(=O)CCc2n[nH]c(=O)[nH]c2=O)cc1OC | – | 3.4 | – | – | – | –
Nc1nc(NCc2ccc(Cl)cc2)nc(NCCO)c1[N+](=O)[O-] | – | · | · | · | – | –
Fc1ccc2nc(Nc3nc4c(F)cc(F)cc4s3)sc2c1 | – | · | – | – | – | ·
CCC(=O)Nc1nc2ccc(NC(=O)c3cc(OC)c(OC)c(OC)c3)cc2s1 | – | · | – | – | – | 0.064
CC(C)Cc1nc(N2CCN(C(=O)c3ccco3)CC2)c(C#N)c2c1CCC2 | – | – | – | – | – | 0.067
COc1ccc(/C(C)=N/NC(=O)C(NC(=O)c2ccccc2)c2n[nH]c(=O)c3ccccc23)c(OC)c1 (configuration not stated) | – | – | · | · | – | ·
COc1cccc(/C=C2\SC(=S)N(N3C(=O)CCCC3=O)C2=O)c1 | – | -2.68 | – | – | – | 0.0489
